About 83,000 compounds went through this panel and 20% of them were active in at least one assay; those are over-represented in the sample as a whole.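 Single-dose data. Exposure time 48 hours. Values below 10 considered active.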 A number with no mark means an inactive call. Calls of active or inactive are those of the source.
The molecules below were run on MOLT-4 leukemia (assay: NCI-60 one-dose screen, 48 h (100 = growth as untreated, 0 = no growth, -100 = all killed)). Details: 10 µM.

SMILES	growth
O=[N+]([O-])c1cc(Cl)cc(Cl)c1O	106%
CN(C)CCCSc1ccccc1NC1=C(Cl)C(=O)C(Nc2ccccc2SCCCN(C)C)=C(Cl)C1=O	-34% (active)
CCN(CC)CCOc1cccc2c1C(=O)c1ccccc1C2=O	96.4%
CCOC(=O)c1cc(C(=O)c2ccc(OC)c(OC)c2)n2c1ccc1ccc3cccnc3c12	33.8%
CCN(CC)CCOc1ccc2c(c1O)C(=O)c1ccccc1C2=O	72.3%
COc1cc(-c2nn(-c3cccc(NC(=O)NCCNC(=O)c4ccccc4)c3)cc2-c2ccncc2)ccc1Cl	4.74% (active)
CN(C)CCN(Cc1ccccc1)c1ccc2ccccc2n1	104%
Nc1ccc(/C=N/Nc2ccnc3c(O)cccc23)c2cccnc12	14.5%
CCOC(=O)c1cc(C(=O)c2cc(OC)c(OC)c(OC)c2)n2ccc(-c3cc[n+](CC(=O)c4cc(OC)c(OC)c(OC)c4)cc3)cc12	-9.13% (active)
COc1ccc2nc(-c3ccc(Cl)cc3)cc(-c3nnc(SC/C(=N\O)c4ccccc4)n3-c3ccccc3)c2c1	47.5%
CCN(CC)CCNc1ccc(C)c2sc3cc(Cl)ccc3c(=O)c12	1.35% (active)
C/C=C/CSC(C)(C)C(=O)NC	102%
CCOS(=O)(=O)c1c(C(C)C)cc(C(C)C)cc1C(C)C	97.6%
O=C(Nc1nc(-c2ccccc2)nc2c1sc(=S)n2-c1ccccc1)C(F)(F)F	77.2%
CCOC(=O)c1cc(C(=O)c2cc(OC)c(OC)c(OC)c2)n2ncc3ccccc3c12	62%
Cc1ccc(NCCN(C)CC(C)O)c2c(=O)c3ccccc3sc12 (stereo not given)	2.58% (active)
COc1cc(-c2nn(-c3cccc(NC(=O)NCCNS(=O)(=O)c4ccc(Cl)cc4)c3)cc2-c2ccncc2)ccc1Cl	12.1%
COc1cc(-c2nn(-c3cccc(NC(=O)CCN4CCN(c5ccccc5)CC4)c3)cc2-c2ccncc2)ccc1Cl	15.4%
O=S(=O)(O)c1cccc(Nc2ccc3ccccc3c2)c1	95.3%
CCCCCCCCCCOC(c1ccccc1)c1ccccc1	84.5%

SMILES	growth
CC(=O)Nc1ccc2c(c1)C(=O)c1cccc(C(=O)O)c1-2	107%
Cc1ccc(NCCNCC(C)(C)O)c2c(=O)c3ccc(Cl)cc3sc12	-30.7% (active)
CN(C)CCOc1cccc(NC2=C(Cl)C(=O)C(Nc3cccc(OCCN(C)C)c3)=C(Cl)C2=O)c1	-38.5% (active)
CCOC(=O)c1cc(C(=O)c2ccc(Cl)cc2)n2ccc(-c3cc[n+](CC(=O)c4ccc(OC)cc4)cc3)cc12	11.1%
O=C1c2ccccc2C(=O)c2c1ccc(C(Br)Br)c2[N+](=O)[O-]	-45.5% (active)
O=C(NCCNC(=O)c1ccc(F)cc1)Nc1ccc(-n2cc(-c3ccncc3)c(-c3ccc(Cl)c(O)c3)n2)cc1	8.22% (active)
CCN(CC)CC(=O)N(CC)c1ccc(C)c(Cl)c1	65.1%
O=S(=O)(O)c1ccc(Cl)cc1	98.7%
CCNCC(=O)Nc1ccc(C(=O)OCC)cc1	87.5%
S=C(SSC(=S)N(c1ccccc1)c1ccccc1)N(c1ccccc1)c1ccccc1	93.9%
CC(C)CCN(CCC(C)C)CC(=O)Nc1ccc(S(=O)(=O)c2ccc(NC(=O)CN(CCC(C)C)CCC(C)C)cc2)cc1	2.75% (active)
N#CCc1csc(Cc2ccccc2)n1	101%
CCOC(=O)c1cocc1C(=O)O	86.5%
CC(CN(C)C)Oc1ccc(OC(C)CN(C)C)c2c1C(=O)c1ccccc1C2=O (stereo not given)	9.9% (active)
Cc1ccc(S(=O)(=O)N(C)CCCCCC(=O)O)cc1	95.1%
Cc1ccc(NCCN(C)CC(C)O)c2c(=O)c3ccc(Cl)cc3sc12 (stereo not given)	16.2%
O=C(Nc1cccc2c1CCCC2)c1cc2ccccc2cc1O	20.6%
COc1cc(OC)c2c(=O)c(O)c(-c3ccccc3)oc2c1	54.3%
O=C1c2ccccc2C(=O)c2c1ccc(C(Br)Br)c2Cl	-1.06% (active)
COc1cc(C)ccc1Oc1nc(Nc2ccc(N3CCOCC3)cc2)ncc1NC(=O)Nc1cc(C(F)(F)F)cc(C(F)(F)F)c1	19.2%
